# Assay: binders of probe aFST on microarray, primary screen, stem cell growth factor project, biochemical, small-molecule microarray, fluorescence 635/667 (AID 1086);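 also: score merges 667 nm fluorescence with signal-to-noise of each printed compound spot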
# Conditions: higher = more signal
row,Structure (SMILES),composite z-score
1,O=C1C[C@@](C(=O)O)(c2ccc([N+](=O)[O-])cc2)[C@@H](c2ccc(CO)cc2)N1CC12CC3CC(CC(C3)C1)C2,0.49
2,Cc1ccc(S[C@]2(C(=O)O)CC(=O)N(Cc3ccccc3C(F)(F)F)[C@@H]2c2ccc(CO)cc2)cc1,-0.49
3,COC(=O)c1ccc(OC)c(/C=C\CC(CCc2ccccc2)OC(C)=O)c1 (stereo not given),-0.458
4,C#CCNS(=O)(=O)N(C)C,-0.136
5,O=C1CSC(c2cccc([N+](=O)[O-])c2)N1c1ccccc1 (stereo not given),-0.0692
6,CCN(CC)c1ccc(N2CC=CC34O[C@@H]5/C=C\CCCOC(=O)C5[C@H]3C(=O)N(CCCCCO)[C@@H]4C2=O)cc1 (stereo not given in full),-0.663
7,OCc1ccc(-c2cc[n+](Cc3cccc(OC(F)(F)F)c3)cc2)cc1,0.597
8,COCC1=C([C@H](O)CCc2ccccc2)[C@H](CO)[C@@H]2C(=O)N(C)C(=O)[C@@H]2C1,-0.0346
9,COC(=O)[C@@]1(Cc2ccc(F)cc2)[C@H]2c3cc(C(=O)N(C)C)n(Cc4ccc(C)c(F)c4F)c3C[C@H]2CN1C(=O)c1ccccc1,0.758
10,CCOC(=O)C[C@H]1[C@H](OC(=O)c2ccc(C(=O)c3ccccc3)cc2)[C@@H](NC(=O)C2CCCCC2)c2cc(OCCCO)ccc2N1C(=O)Cc1ccc(OC)cc1,0.757
11,CCCN1C(=O)[C@@]2(Cc3ccccc3)N=C(c3ccc(OCCCO)cc3)O[C@H]2c2ccccc21,-0.0754
12,O=C1C2C=CC(C(O)c3ccccn3)N(Nc3ccccc3)C2C(=O)N1c1ccccc1 (stereo not given),0.338
13,COc1cc(C(O)C2C=CC3C(=O)N(C)C(=O)C3N2NC(=O)OC(C)(C)C)cc(OC)c1OC (stereo not given),0.935
14,COCC(=C=CC[C@@H](O)c1ccccc1OCCO)C[C@@H](O)c1ccccn1,-0.0376
15,C[N+](C)(C)CCCC[C@@H]1NC(=O)[C@@H]2C[C@H](C(=O)O)[C@H](c3cccc(OCCO)c3)N2C1=O,-0.184
16,C=CCC(OC(C)=O)[C@@H]1[C@@H](N(Cc2ccc(-c3cccc(C(F)(F)F)c3)o2)C(=O)c2cccc3ccccc23)c2cc(OCCCO)ccc2N1C(=O)c1ccc(-c2ccccc2)cc1 (stereo not given in full),0.123
17,COCCCNC(=O)[C@@]1(C)c2ccccc2C(=O)N(c2ccc(C)cn2)[C@H]1c1ccc(CO)cc1,-0.892
18,COCCCNC(=O)[C@@]1(Cc2ccccc2CN=[N+]=[N-])N=C(c2ccc(OCCCO)cc2)O[C@H]1c1ccccc1N=[N+]=[N-],1.27
19,CC1(C)[C@@H]2CC(C(O)C3C=CC4C(=O)N(c5ccccc5)C(=O)C4N3Nc3ccccc3F)=C[C@@H]1C2 (stereo not given in full),0.955
20,CCOC(=O)C[C@H]1[C@H](OC(=O)Cc2ccc3c(c2)OCO3)[C@@H](NC(=O)c2ccccc2)c2cc(OCCCO)ccc2N1C(=O)c1ccc2ccccc2n1,0.0323
21,C=CC[C@]1(C(=O)NCC(O)CO)N=C(c2ccc(OCCCO)cc2)O[C@H]1c1ccccc1N=[N+]=[N-] (stereo not given in full),0.375
22,C=C(COC)C(=O)CC[C@H](OC(=O)c1ccccc1-c1ccccc1C(=O)O)c1ccc(OCCO)cc1,0.347
23,COC(=O)[C@@]1(Cc2ccc(OC)cc2)[C@H]2c3cc(C(=O)N(C)C)n(Cc4cc(F)c(F)c(F)c4)c3C[C@H]2CN1C(=O)c1ccccc1,1.24
24,C=CCC(OC(C)=O)[C@@H]1[C@@H](N(Cc2ccc(-c3ccccc3)cc2)C(=O)Cc2ccc(OC)cc2)c2cc(OCCCO)ccc2N1C(=O)c1ccc(-c2ccccc2)cc1 (stereo not given in full),0.0321
25,COc1ccc(CCNC(=O)[C@@H]2c3ccccc3C(=O)N(Cc3ccccc3)[C@H]2c2ccc(CO)cc2)cc1,0.0887
26,COC(=O)C(CC#Cc1ccc2c(c1)[C@]1(C(=O)N2)[C@H](c2ccccc2OCCO)N2[C@H](c3ccccc3)[C@H](c3ccccc3)OC(=O)[C@H]2[C@@H]1C(=O)Nc1nc2ccccc2s1)C(=O)OC,0.446
27,COc1cc2c(cc1OC)CN(C(=O)[C@@H]1[C@H]3C(=O)O[C@H](c4ccccc4)[C@H](c4ccccc4)N3[C@H](c3ccc(OCCO)cc3)[C@@]13C(=O)Nc1ccc(C#CCCO)cc13)CC2,0.0774
28,C[N+](C)(C)CCCCCCNC(=O)[C@H]1C[C@H]2C(=O)N3CCC[C@H]3C(=O)N2[C@H]1c1cccc(OCCO)c1,0.301
29,C=C(C(=O)CC[C@H](OC(=O)c1cccnc1)c1ccc(OCCO)cc1)C(C)C,0.995
30,C=C(COC)C(=O)CC[C@H](OC(=O)c1ccccc1-c1ccccc1C(=O)O)c1ccc(CO)o1,-0.118
